Assay outcomes from PubChem.
SRC3 TRFRET art: flags TR-FRET format artefacts in PPARgamma SRC-3 recruitment agonist screen; TR-FRET artefact counter-screen, PPARgamma/SRC-3 format; stronger effect = higher value; TR-FRET ratio at 8 µM; 99,000 compounds, 0.39% hits; AID 1048
PPARg SRC-2 ag: PPARgamma-driven SRC-2 recruitment agonism | AID 1032 | 200,000 compounds, 0.34% hits | activation, % at 8 µM | PPARgamma LBD-SRC-2 recruitment, biochemical; in the data active = activation above about 22%
Target sequence (P37231 whole entry, looked up, the tested form may be a part): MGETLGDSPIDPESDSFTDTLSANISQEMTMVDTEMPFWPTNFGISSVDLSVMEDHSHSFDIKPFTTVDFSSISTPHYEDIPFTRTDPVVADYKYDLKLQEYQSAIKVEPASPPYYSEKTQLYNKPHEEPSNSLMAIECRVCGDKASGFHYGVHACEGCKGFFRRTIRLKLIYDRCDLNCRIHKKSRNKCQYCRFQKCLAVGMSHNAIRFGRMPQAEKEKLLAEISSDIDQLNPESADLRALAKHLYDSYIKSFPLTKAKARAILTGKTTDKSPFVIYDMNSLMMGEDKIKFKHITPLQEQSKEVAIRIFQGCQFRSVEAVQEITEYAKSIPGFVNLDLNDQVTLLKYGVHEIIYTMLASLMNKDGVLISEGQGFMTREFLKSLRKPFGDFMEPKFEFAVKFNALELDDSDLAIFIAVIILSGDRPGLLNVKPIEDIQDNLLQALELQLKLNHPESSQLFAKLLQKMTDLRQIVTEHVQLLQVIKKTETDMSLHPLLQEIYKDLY
SRC1 TRFRET art: counter-screen for PPARgamma SRC-1 recruitment agonists: TR-FRET artefact; TR-FRET detection artefact counter-screen, emission ratio; stronger effect = higher value; TR-FRET ratio at 8 µM; 99,000 compounds, 0.34% hits; AID 1051; in the data active = TR-FRET ratio above about 2300
PPARg SRC1 recr: promotes SRC-1 coactivator recruitment by human PPARgamma; activation, % at 8 µM; PPARgamma-SRC-1 coactivator recruitment biochemical assay; 200,000 compounds, 0.41% hits; P37231; in the data active = activation above about 19%
PPARg SRC3 recr: PPARgamma-driven SRC-3 recruitment agonism. P37231. biochemical PPARgamma/SRC-3 coactivator recruitment assay. activation, % at 8 µM. 200,000 compounds, 0.26% hits; in the data active = activation above about 23%
TR-FRET SRC-2 ct: TR-FRET artefact, counter-screen to PPARgamma/SRC-2 agonist assay | 200,000 compounds, 0.4% hits | TR-FRET ratio at 8 µM | stronger effect = higher value | AID 1049
Of the large screens only hits and unclear results are named; the others gave an inactive call. Compounds with a hit are over-represented: about 0.84% of the library has one in this group of screens. Cut-off read from the data, not from the text of the source, unless noted: active = TR-FRET ratio above about 2000; inactive = the rest.

Cc1nc2ccc(NC(=O)c3cc(S(=O)(=O)N(C)c4ccccc4)ccc3Cl)cc2s1	none
O=C(Nc1ccncc1)c1cn(-c2ccccc2)nc1-c1cccs1	none (no result: SRC3 TRFRET art, SRC1 TRFRET art)
Cc1cc2nc(-c3ccc(SCC(=O)N4CCc5ccccc54)nc3)[nH]c2cc1C	TR-FRET SRC-2 ct 2115 (no result: SRC3 TRFRET art, SRC1 TRFRET art)
Cc1c(Cl)cccc1NC(=S)N(Cc1cccs1)C1CCCC1	none
Cn1c(N)c(C(=O)COC(=O)CCCOc2ccc(Cl)cc2Cl)c(=O)n(C)c1=O	none
N#Cc1cc2c(nc1SCC(O)CS(=O)(=O)Cc1ccccc1)CCCC2 (stereo not drawn)	none (no result: SRC3 TRFRET art, SRC1 TRFRET art)
COc1ccccc1C(=O)NCC(=O)OCC(=O)c1ccc2c(c1)-c1ccccc1C2	SRC3 TRFRET art 2088
S=C(c1ccc(-c2cccc(Cl)c2)o1)N1CCCCC1	SRC1 TRFRET art 2350
OCC1(CCOc2ccccc2)CCN(CCCn2cccn2)CC1	none
C=CCn1c(SCC(=O)NCc2ccc3c(c2)OCO3)nc2scc(-c3ccccc3)c2c1=O	TR-FRET SRC-2 ct 1974 (no result: SRC3 TRFRET art, SRC1 TRFRET art)
CCN(C(=O)c1ccco1)c1nc(CC(=O)Nc2ccc(Cl)cc2)cs1	none (no result: SRC3 TRFRET art, SRC1 TRFRET art)
CC1(c2ccc(OC(F)F)cc2)NC(=O)N(/N=C/c2c(O)ccc3ccccc23)C1=O (stereo not drawn)	none
O=C(CSc1ccc2nnc(-c3ccc(Cl)cc3)n2n1)N1CCCc2ccccc21	PPARg SRC-2 ag 46, TR-FRET SRC-2 ct 3594
CCN1/C(=C\C(=S)Nc2ccccc2)Sc2ccccc21	SRC3 TRFRET art 3725, SRC1 TRFRET art 3876, TR-FRET SRC-2 ct 2548
O=c1cc(Cn2ccnc2)c2cc3c(cc2o1)CCC3	PPARg SRC3 recr 29 (no result: SRC3 TRFRET art, SRC1 TRFRET art)
CCOc1ccccc1-n1c(C)nc2cc(C(=O)O)ccc21	SRC1 TRFRET art 2322
Cn1nc(-c2ccccc2)c(C(=O)Nc2ccc(Cl)cc2)c1Cl	none (no result: SRC3 TRFRET art, SRC1 TRFRET art)
COc1ccccc1NC(=O)CCSc1nnc(-c2ccncc2)o1	none
C/C(=N\Nc1nc2ccccc2[nH]1)c1ccc(C)o1	SRC3 TRFRET art 2059
O=c1cnnc(SCc2ccc([N+](=O)[O-])cc2)[nH]1	PPARg SRC-2 ag 45.4, PPARg SRC1 recr 78.6, PPARg SRC3 recr 73.1
CCCCOc1ccc(C(=O)N/C(=C/C=C/c2ccccc2)C(=O)O)cc1	PPARg SRC3 recr 29.7
Cc1cc2cc(CNC(=O)Nc3ccc(Cl)c(Cl)c3)ccc2n1C	SRC1 TRFRET art 2614
COc1ccc(Nc2ccc(Nc3ccc(OC)cc3)nn2)cc1	SRC1 TRFRET art 2360
Cc1ccc(CSc2nc3ccsc3c(=O)n2Cc2ccccn2)cc1	none
Cc1cccc(N2CCN(C(=O)c3cc(C)oc3C)CC2C)c1 (stereo not drawn)	SRC1 TRFRET art 2332
NS(=O)(=O)c1ccc(CNC(=S)Nc2ccc(F)c(Cl)c2)cc1	none
CN1CCc2c(sc3c2C(=O)NC(c2ccc(-c4cccc(Cl)c4)o2)N3)C1 (stereo not drawn)	SRC1 TRFRET art 2385
CCSc1nnc(CNC(=O)C23CC4CC(CC(C4)C2)C3)n1C1CCCCC1	none
NS(=O)(=O)c1ccc(Nc2nc3ccccc3nc2NS(=O)(=O)c2cccc([N+](=O)[O-])c2)cc1	none
CCN(CC)c1ccc(NC(=O)c2ccccc2F)cc1S(=O)(=O)Nc1ccccc1OC	SRC3 TRFRET art 2056
Cc1ccc(-c2csc3nc[nH]c(=S)c23)cc1C	none
OC(C#CCN1CCCC1)(c1ccccc1)c1cccc(F)c1 (stereo not drawn)	PPARg SRC-2 ag 26
CC(C)CCNC(=O)NC(=O)COC(=O)/C=C/c1cnc2ccccc2n1	PPARg SRC-2 ag 63.5, TR-FRET SRC-2 ct 2705 (no result: SRC3 TRFRET art, SRC1 TRFRET art)
Nc1ccc(C(=O)c2cccs2)cc1[N+](=O)[O-]	none
COc1cccc(/C=c2/s/c(=C(\C#N)C(=O)N3CCOCC3)n(-c3ccccc3)c2=O)c1	PPARg SRC3 recr 48.4 (no result: SRC3 TRFRET art, SRC1 TRFRET art)
C=CCNC(=O)c1ccc(-c2nc(-c3ccc(Cl)cc3Cl)cs2)cc1	PPARg SRC1 recr 19 (no result: SRC3 TRFRET art, SRC1 TRFRET art)
Cc1cc(NC(=O)CSc2ccc(-c3nc4cc(C)c(C)cc4[nH]3)cn2)no1	none (no result: SRC3 TRFRET art, SRC1 TRFRET art)
CCN(CC)C(=O)c1cn(-c2ccccc2)nc1-c1ccc2c(c1)OCCO2	TR-FRET SRC-2 ct 1980
COc1ccc(/C=C/C(=O)OCC(=O)Nc2c(C)cccc2C)cc1	none
O=C(COC(=O)C1CCN(S(=O)(=O)c2cccs2)CC1)c1cc2ccccc2o1	TR-FRET SRC-2 ct 2135 (no result: SRC3 TRFRET art, SRC1 TRFRET art)
Cc1ccc(-c2cc(-c3ccccc3)c(C#N)c(Br)n2)cc1	SRC1 TRFRET art 3299, PPARg SRC1 recr 56
CN(CC(=O)Nc1ccc(Cl)cc1)c1ccc(S(=O)(=O)N2CCCCC2)cc1[N+](=O)[O-]	none
Clc1ccc(CO/N=C2\CCCc3nonc32)cc1	none
CCc1ccc(N/C(N)=N/c2nc(CSc3ccccn3)cc(=O)[nH]2)cc1	SRC3 TRFRET art 2114
CCOc1ccc(-n2nc3c(=S)[nH]nc(C)c3c2C)cc1	SRC3 TRFRET art 2186
COC(=O)C1=C(N)Oc2cc(C)n(Cc3cccnc3)c(=O)c2C1c1cccc(OC)c1OC (stereo not drawn)	none (no result: SRC3 TRFRET art, SRC1 TRFRET art)
S=c1[nH]nc(-c2ccccc2)n1C1C=CCCC1 (stereo not drawn)	SRC1 TRFRET art 2316
C=CCC1Cc2c(Br)cccc2C(CC=C)N1 (stereo not drawn)	TR-FRET SRC-2 ct 2035
COC(=O)[C@@]1(Cc2ccc(F)cc2)[C@H]2c3cc(C(=O)N(C)C)n(Cc4ccc(OC(F)(F)F)cc4)c3C[C@H]2CN1C(=O)c1ccccc1	none
CC(C)N(CC(=O)Nc1ccc(Cl)cc1C(F)(F)F)C(=O)CCl	none
COc1ccc(S(=O)(=O)Nc2c(F)cccc2F)cc1	PPARg SRC-2 ag 21.8, TR-FRET SRC-2 ct 2118
CSc1cccc(NC(=O)CN2C(=O)c3ccccc3S2(=O)=O)c1	PPARg SRC-2 ag 22 (no result: SRC3 TRFRET art, SRC1 TRFRET art)
O=C1NC2(CCCC2)N=C1c1ccc(Cl)cc1	none (no result: SRC3 TRFRET art, SRC1 TRFRET art)
O=C(COC(=O)c1ccccc1NC(=O)c1ccco1)NC1CCS(=O)(=O)C1 (stereo not drawn)	none
O=C(Nc1ccc2nn(-c3ccccc3)nc2c1)c1ccc2c(c1)OCO2	PPARg SRC-2 ag 22.4 (no result: SRC3 TRFRET art, SRC1 TRFRET art)
O=C1c2ccccc2C(=O)C1c1ccc(O)cc1	PPARg SRC1 recr 21
O=C(O)CCCC(=O)Nc1cc([N+](=O)[O-])ccc1O	PPARg SRC1 recr 22
CC(C)CCNCC(=O)NC(c1ccccc1)c1ccccc1	none
Nc1ccccc1C#CCCCCO	SRC3 TRFRET art 2204
Oc1c(Br)cc(Br)cc1C=NCc1ccccc1	none
COc1ccccc1C(=O)C1CCCN(C(=O)CSc2ccccn2)C1 (stereo not drawn)	PPARg SRC-2 ag 23.5
